# LAP4 TOR yeast: modulators of TOR pathway LAP4-GFP in S. cerevisiae | GFP response vs DMSO, % at 10 µM | S. cerevisiae LAP4-GFP multiplex, flow cytometry GFP, 3 h; median GFP as percent of DMSO wells | 320,000 tested, 0.34% active;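 active = GFP response vs DMSO above a set limit, about the screen mean plus 3 SD, cut at about 150% in these data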
# RPL19A-GFP yeast: yeast TOR pathway RPL19A-GFP modulation; 330,000 tested, 0.3% active; AID 2025; S. cerevisiae RPL19A-GFP strain, flow cytometry, 3 h; active compounds read low; percent response vs DMSO, % at 10 µM;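 active = percent response vs DMSO below 50%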;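 note: median channel GFP fluorescence of the barcoded RPL19A-GFP strain; ratio of sample median GFP to plate DMSO average so 100% = DMSO; lower means less RPL19A-GFP as with rapamycin TOR inhibition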
# MEP2 TOR yeast: modulators of TOR pathway MEP2-GFP in S. cerevisiae; S. cerevisiae MEP2-GFP strain, flow cytometry GFP, 3 h; 100% = DMSO control level; GFP response vs DMSO, % at 10 µM; 330,000 tested, 0.51% active; AID 2016;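 active = GFP response versus DMSO above a set limit, roughly screen mean plus 3 SD, cut at about 180% in these data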;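 note: median GFP fluorescence of the barcode-gated MEP2-GFP cells per well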
# AGP1-GFP MLPCN: alters AGP1-GFP fluorescence in TOR pathway yeast screen | S. cerevisiae AGP1-GFP multiplex flow cytometry, 3 h; GFP as percent of DMSO wells | GFP response vs DMSO, % at 10 µM | 320,000 tested, 0.02% active | AID 2066;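 active = GFP response relative to DMSO above a set limit, near screen average plus 3 SD, cut at about 150% in these data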;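 note: median GFP channel fluorescence of the gated AGP1 strain per well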
# CIT2-GFP yeast: yeast TOR pathway CIT2-GFP modulation | S. cerevisiae CIT2-GFP strain, flow cytometry, 3 h; 100 means same as DMSO wells | GFP response vs DMSO, % at 10 µM | 320,000 tested, 0.065% active;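 active = GFP response relative to DMSO above a set limit, near the screen mean plus 3 SD, cut at about 150% in these data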;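 note: ratio of well median GFP fluorescence to mean of DMSO wells on the plate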
# LAP4-GFP pick2: yeast LAP4-GFP modulation, second cherry pick | shares compounds with LAP4 TOR yeast | S. cerevisiae LAP4-GFP strain, flow cytometry GFP, 3 h | GFP response vs DMSO, % at 10 µM | 590 tested, 20% active | AID 2621;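 active = GFP signal as percent of the solvent control above about 150%, meaning raised reporter expression, limit read from the data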;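 note: ratio of well median GFP fluorescence to plate DMSO mean so 100% = DMSO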
# MEP2 cherry2: second confirmation of modulators of TOR reporter MEP2-GFP in yeast. GFP response vs DMSO, % at 10 µM. shares compounds with LAP4 TOR yeast. AID 2622. 590 tested, 10% active. S. cerevisiae MEP2-GFP strain, flow cytometry GFP, 3 h;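 active = GFP signal above 150% of the solvent control wells, that is a rise of more than half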;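 note: median channel GFP fluorescence of all gated yeast cells per well; ratio of median GFP to plate DMSO average so 100% = DMSO level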
# RPL19A-GFP pick2: reconfirmed modulator of RPL19A-GFP TOR reporter in yeast; S. cerevisiae RPL19A-GFP strain, flow cytometry GFP, 3 h; active compounds read low; 100% means same as DMSO wells; GFP response vs DMSO, % at 10 µM; AID 2623; 590 tested, 3% active; shares compounds with LAP4 TOR yeast;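 active = under 65% GFP response relative to DMSO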;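 note: median GFP channel fluorescence per well over the all cells gate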
# CIT2-GFP pick2: reconfirmed modulator of CIT2-GFP TOR reporter in yeast; shares compounds with LAP4 TOR yeast; S. cerevisiae CIT2-GFP strain, flow cytometry GFP, 3 h; DMSO control wells read 100%; GFP response vs DMSO, % at 10 µM; 590 tested, 8% active;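 active = GFP response vs DMSO above about 150%, limit read from the data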;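 note: median green fluorescence per well over all gated yeast cells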
# AGP1-GFP pick2: yeast AGP1-GFP TOR reporter modulation, second cherry pick; percent response vs DMSO, % at 10 µM; shares compounds with LAP4 TOR yeast; S. cerevisiae AGP1-GFP strain, flow cytometry GFP, 3 h; 590 tested, under 10 active;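 active = over 150 percent of DMSO response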;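 note: median GFP channel fluorescence over all cells without mother daughter split; sample median GFP divided by mean DMSO control so 100% equals DMSO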
# s288c autofluor: counter-screen for compound autofluorescence in yeast s288c cells; S. cerevisiae s288c, 520 nm autofluorescence, flow cytometry, 3 h; active compounds read high; zero means same as solvent-only cells; fluorescence change (kMESF span) at 33 µM; shares compounds with LAP4 TOR yeast; 610 tested, under 10 active; AID 2757;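 active = fluorescence span over the dose series, or activity score, above about 33, limit read from the data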
# s288c autofl DR: counter-screen for autofluorescence of TOR hits in yeast s288c | fluorescence change (span) at 33 µM | S. cerevisiae s288c parental, compound autofluorescence, flow cytometry, 3 h | 110 tested, under 10 active | AID 488829 | shares compounds with LAP4 TOR yeast;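 active = fluorescence change span, or the activity score built from it, above 25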
# TORC1 bypass: compounds blocking wildtype yeast growth but not TORC1 bypass cells; growth rating (0-3) at 30 µM; shares compounds with LAP4 TOR yeast; 120 tested, under 10 active; AID 504456; S. cerevisiae BY4741 spot growth rating, 48-72 h; active compounds read low;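 active = growth rating at most 1 for wild type yeast while the TORC1 bypass strain still grows fully, rated 3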
# Active calls of the source: *; x = no result given; [ ] = another dose, or the depositor's remark. Shown are actives, neighbours in structure and some others; about 0.92% of the full set was active somewhere.
SMILES,LAP4 TOR yeast,RPL19A-GFP yeast,MEP2 TOR yeast,AGP1-GFP MLPCN,CIT2-GFP yeast,LAP4-GFP pick2,MEP2 cherry2,RPL19A-GFP pick2,CIT2-GFP pick2,AGP1-GFP pick2,s288c autofluor,others
C=C(C)[C@@H]1CCC2(C(=O)O)CC[C@]3(C)[C@H](CC[C@@H]4[C@@]5(C)CCC(=O)C(C)(C)[C@@H]5CC[C@]43C)[C@@H]12 (stereo partly specified),109.3,100.6,91.3,90.1,79.1,x,x,x,x,x,x,
CCSc1nnc(NC(=O)c2ccccn2)s1,175.5*,99.8,103.9,84.0,97.2,x,x,x,x,x,0.51,s288c autofl DR=0.16;TORC1 bypass=0
COCCNc1nc(C)cc(-c2cc(C(=O)Nc3ccccc3)on2)n1,102.6,97.5,90.0,89.1,92.6,101.9,103.2,100.2,107.4,97.7,x,
O=[N+]([O-])c1ccc(Sc2nc3ccccc3o2)c([N+](=O)[O-])c1,164.7*,102.2,98.5,97.7,107.1,x,x,x,x,x,0.51,
Clc1ccc(N=c2ssnc2Cl)cc1,155.8*,86.2,87.5,80.7,83.3,x,x,x,x,x,1.84,s288c autofl DR=0.52;TORC1 bypass=3
Cc1ccc2c(c1)c(/C=C/c1cc[n+](C)cc1)c(C)n2C,198.2*,127.4,289.0*,116.7,205.6*,x,x,x,x,x,15.6,
Cc1cccc(C(=O)NC(=S)NCc2ccccc2)c1,108.3,98.7,98.1,94.6,92.0,x,x,x,x,x,x,
O=C(COc1ccccc1)NNC(=S)NC(=O)c1ccccc1,159.3*,114.1,96.7,101.7,96.1,x,x,x,x,x,2.04,
O=C(COc1ccc(Cl)cc1)Nc1cccc(-c2ccc(N3CCOCC3)nn2)c1,116.3,99.5,97.1,114.4,85.5,x,x,x,x,x,x,
CCN(CC)CCN(C(=O)c1cccc(N2C(=O)CCC2=O)c1)c1nc2cc3c(cc2s1)OCO3,107.7,95.1,100.0,103.5,109.1,x,x,x,x,x,x,
O=C(NCCN1CCOCC1)c1ccc(NS(=O)(=O)c2ccccc2)cc1,92.5,105.6,100.1,106.0,105.7,x,x,x,x,x,x,
Cc1cc(S(=O)(=O)c2ccc([N+](=O)[O-])cn2)ccc1Br,146.7,80.9,85.2,87.2,91.5,x,x,x,x,x,x,
C[C@H](NC(=O)c1ccco1)C(=O)N1CCCC1,80.5,93.1,91.6,85.4,88.5,x,x,x,x,x,x,
O=S(=O)(/N=C(\c1ccccc1)N1CCOCC1)c1ccc(Cl)cc1,94.3,102.0,101.1,104.6,104.0,x,x,x,x,x,x,
Nc1c(C(=O)NC2CC2)sc2nc3c(c(-c4ccco4)c12)CC/C3=C/c1ccco1,195.4*,70.6,261.4*,38.5,85.7,141.3,113.1,105.9,118.7,100.6,x,
COc1ccc(CCNC2=C(Cl)C(=O)N(CCc3ccccc3)C2=O)cc1OC,109.4,98.3,111.9,96.8,89.9,x,x,x,x,x,0,
CCc1cc(C(=O)N2CCN(S(=O)(=O)c3ccccc3F)CC2)sc1C,104.3,98.6,101.0,104.7,96.0,x,x,x,x,x,x,
CCN(CC)CCn1c(NS(=O)(=O)c2ccc(C)cc2)nc2ccccc21,99.5,95.5,97.1,101.3,98.9,x,x,x,x,x,x,
CCOc1c(Br)cc(/C=C(\C#N)C(=O)NC2CC2)cc1OC,153.7*[may fluoresce green],109.5,105.3,112.2,95.0,122.2,115.3,92.0,97.3,94.8,x,
COc1ccccc1N1CCN(C2CCCN(Cc3ccc(Cl)cc3)C2)CC1 (stereo unspecified),82.0,103.3,103.2,96.8,100.8,x,x,x,x,x,x,
CC1Cc2c([nH]c3ccccc23)C2c3ccccc3CN12 (stereo unspecified),96.7,100.7,109.0,53.5,96.1,x,x,x,x,x,x,
C#CCOCCOCCOCCNc1nc(N2CCN(C(=O)CCCCCCCCCCNC(=O)[C@H](CCCCN)n3cc(C)nn3)CC2)nc(N2CCN(C(=O)CCCCCCCCCCNC(=O)[C@@H]([C@H](C)CC)n3cc(CCCCCN)nn3)CC2)n1,153.4*,88.5,86.8,80.2,89.4,114.2,120.5,95.7,107.1,101.0,x,
O=[N+]([O-])c1c(NC2CCCCC2)nc(NCc2ccccc2)nc1N1CCOCC1,x,x,x,x,x,x,x,x,x,x,x,TORC1 bypass=3
COc1cc(/C=C2/C(=O)c3cccc([N+](=O)[O-])c3C2=O)c(Br)cc1O,108.7,95.9,82.2,86.5,92.8,135.6,116.5,109.3,116.5,103.8,0.1,
C[C@@H]1C[C@H]2[C@@H]3C[C@H](F)C4=CC(=O)C=C[C@]4(C)[C@@]3(Cl)[C@@H](O)C[C@]2(C)[C@H]1C(=O)COC(=O)C(C)(C)C,93.0,100.2,96.1,90.8,86.8,x,x,x,x,x,x,
SMILES,LAP4 TOR yeast,RPL19A-GFP yeast,MEP2 TOR yeast,AGP1-GFP MLPCN,CIT2-GFP yeast,LAP4-GFP pick2,MEP2 cherry2,RPL19A-GFP pick2,CIT2-GFP pick2,AGP1-GFP pick2,s288c autofluor,others
CCOC(=O)CSC1=NC(=O)/C(=C/c2ccc(Br)cc2)S1,215.8*,83.5,96.7,89.2,82.5,x,x,x,x,x,0,
O=C(Nc1nnc(-c2ccc(F)cc2)o1)c1cccc([N+](=O)[O-])c1,163.6*,98.1,111.5,102.7,99.2,x,x,x,x,x,0.2,
O=C(CNC(=O)c1ccccc1)OCC(=O)c1ccc(Cl)s1,189.8*,95.6,108.8,83.2,90.7,101.2,103.1,98.9,100.1,98.8,x,
O=C(C1CCN(Cc2ccc(F)cc2)CC1)N(CCc1ccccc1)Cc1ccccc1,92.0,99.3,95.7,98.3,106.7,x,x,x,x,x,x,
Cc1ccc(N(CC(=O)NC2CC2)S(=O)(=O)c2ccccc2)c(C)c1,95.8,83.4,92.4,93.5,93.6,x,x,x,x,x,x,
CC1(C(=O)NC(=S)NNC(=O)c2ccncc2)CCCCC1,160.4*[may fluoresce green],73.9,543.5*[may fluoresce green],155.8*[may fluoresce green],227.2*[may fluoresce green],101.9,104.8,100.0,107.4,97.5,0.2,
COc1cccc(N2CCN(c3ccc4nnc(CCC(=O)Nc5ccc(C)cn5)n4n3)CC2)c1,98.1,59.7,135.8,21.7,107.8,96.2,97.8,98.2,102.9,99.7,x,

# Screening data: PubChem, NMMLSC
